# Test results from PubChem BioAssay (NCI).
# The panel holds about 83,000 compounds, 20% with a hit somewhere; the sample as a whole holds those more often.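 Results are percent growth after 48 hours of single-concentration exposure. 100 means growth as in untreated cells, lower positive values show inhibition; negative values down to -100 show cell death.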 Activity calls are given as the source filed them. Rule for the calls: active = growth percent below 10; inactive = the rest.
# Test system: SNB-19 CNS
# Test: NCI-60 one-dose screen, 48 h (100 = growth as untreated, 0 = no growth, -100 = all killed)
# Conditions: 10 µM unless noted
row,SMILES,growth
1,Nc1cc2ccccc2c(=O)n1NC(=O)c1ccc(Br)cc1,84.5% (inactive)
2,COc1cc(C2CC(c3ccc(S(=O)(=O)NCCNc4nc(N(C)C)nc(N5CCOCC5)n4)cc3)=Nc3c(N)nc(N)nc3N2)cc(OC)c1OC (configuration not stated),96.2% (inactive)
3,Cn1cc(-c2cc(N)n3nc(-c4c[nH]c5ccccc45)cc3n2)c2ccccc21,-88.7% (active)
4,COc1ccc2[nH]c(=O)c(CSc3ccccc3Nc3nccc(-c4ccc(C(F)(F)F)cc4)n3)cc2c1,33.7% (inactive)

# Test system: U251 CNS
# Test: as above
# Conditions: 10 µM unless noted
row,SMILES,growth
1,CCc1ccccc1-c1nc(CN[C@@H]2C[C@@H]3C[C@H]([C@H]2C)C3(C)C)c(C)o1,-61.9% (active)
2,Cc1ccccc1Nc1nnc(-c2c[nH]c3ccccc23)o1,11.8% (inactive)
3,Cc1ccc(/C=C/C(=O)c2ccc(S(=O)(=O)NCCNc3nc(N(C)C)nc(N4CCOCC4)n3)cc2)cc1,42.7% (inactive)
4,COC(=O)c1c(C(=O)OC)c2ccc3c4ccccc4ccc3n2c1C(=O)C(C)Br (configuration not stated),23.9% (inactive)
5,COc1cc(CNC(=O)C[C@H](C)CCC=C(C)C)ccc1OCc1cn(-c2ccc(Cl)cc2Cl)nn1,54.4% (inactive)
6,Cc1cc(C(NC(=O)C2CC3(CC(Nc4cccc5c4C(=O)N(C4CCC(=O)NC4=O)C5=O)C3)C2)c2ccc3c(c2)OC(F)(F)O3)c(O)c2ncccc12 (configuration not stated),7.11% (active)
7,O=C(CSc1nnc(-c2ccc(-c3nc4ccc(Cl)cc4[nH]3)cc2)o1)Nc1ccc(Br)cc1,-89.8% (active)
8,COc1ccc(-c2nc3ccccc3n2CC(=O)N=Nc2c(O)[nH]c3ccc(OC)cc23)cc1,96.6% (inactive)
